Assay results taken from the supplement of paper PMC6555819.

Columns and labels:
Experiment in all cases: PBM binding z-score (relative to random genomic background probes); higher = stronger binding; sequences stand for … in GC…GCGATTGACAGCGTAGAATGAAGG
[1] = tested on: PPARg:RXRa DBDmut IVT, anti-RXR (DBD mutation: RXRa K156A/R161A, NR concentration 270 nM, RXRa partner concentration 90 nM)
Outline: (§1)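 For binding z-scores, the reference was random background probes on custom Agilent 4×180K protein-binding microarrays. These arrays were incubated 1 h with ligand-free nuclear receptor dimers in PBS pH 7.4, 2% milk, 0.02% Triton X-100, 1 mM DTT, 0.2 mg/mL BSA and 0.4 mg/ml salmon testes DNA. Fluorescence was scanned after antibody detection of each partner (one per run) and regression-normalized.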

[2] = tested on: PPARg:RXRa IVT, anti-PPARg (NR concentration 270 nM, RXRa partner concentration 90 nM)
Outline: as §1

[3] = tested on: PPARg homodimer (NR concentration 180 nM)
Outline: as §1

[4] = tested on: PXR:RXRa (NR concentration 270 nM, RXRa partner concentration 90 nM)
Outline: as §1

[5] = tested on: PXR homodimer (NR concentration 270 nM)
Outline: as §1

[6] = tested on: RARa:RXR (NR concentration 270 nM, RXRa partner concentration 90 nM)
Outline: as §1

[7] = tested on: RARa homodimer (NR concentration 270 nM)
Outline: as §1

[8] = tested on: RARb:RXRa (NR concentration 270 nM, RXRa partner concentration 90 nM)
Outline: as §1

Sequence	PBM binding z-score [1]	PBM binding z-score [2]	PBM binding z-score [3]	PBM binding z-score [4]	PBM binding z-score [5]	PBM binding z-score [6]	PBM binding z-score [7]	PBM binding z-score [8]
TCGAGTAGGTTACGGGGGCATTAAGGGATGAAGA	4.98	6.1	1.98	2.76	1.24	2.79	0.727	2.59
CTATGTAGGTTAAGGGGTTCATTCAGTTTGAAAG	6.98	6.85	1.79	5.14	12.3	3.12	1.25	1.82
CTATGTAGTTTAAGGGGGTCATTCAGTTTGAAAG	3.79	4.99	4.75	5.93	13.2	5.64	2.73	3.68
CCGAGTAGGTTATGAGGGGGCATTCAGTGCGAAT	3.45	4.11	1.86	4.85	5.74	2.87	0.734	2.06
TCGAGTAGTTTACGGGGGCATTCAGGGATGAAGA	2.03	3.22	0.685	2.74	1.47	2.36	-0.25	2
CTATGTAGGTTAAGGGGGTCATCCAGTTTGAAAG	7.02	7.73	3.6	5.82	9.26	5.73	1.05	3.65
TCGAGTAGGTTACGGGGGCATTCACGGATGAAGA	5.07	6.04	2.12	3.21	1.4	3.16	0.0892	2.51
CTATGTAGGTTAAGGGCGTCATTCAGTTTGAAAG	7.33	6.94	1.62	0.377	0.443	0.584	-0.284	1.27
TCGAGTAGGTTACGGGGGCACTCAGGGATGAAGA	4.71	6.2	2.56	2.71	0.594	3.05	-0.263	2.65
TCGAGCAGGTTACGGGGGCATTCAGGGATGAAGA	2.41	4.12	1.23	3.03	0.942	3.16	0.368	2.53
CTATGTAGCTTAAGGGGGTCATTCAGTTTGAAAG	2.86	4.78	3.12	5.52	10	5.18	1.84	3.33
CTATGTAGGTTAAGGGTGTCATTCAGTTTGAAAG	7.72	7.59	1.32	1.38	0.641	1.5	0.262	1.56
CTATGTAGGTTAAGGGGGCCATTCAGTTTGAAAG	7.13	7.17	1.77	2.69	3.67	2.17	0.379	1.94
CTATGTAGGTTAAGGGGGTCCTTCAGTTTGAAAG	7.26	6.7	1.58	2.33	1.68	1.92	0.652	1.67
CCGAGTAGGTTACGAGGGGGCTTTCAGTGCGAAT	4.79	4.3	0.789	2.01	0.241	1.55	-0.415	1.41
CCGAGTAGGTTACGAGGGGCCATTCAGTGCGAAT	4.13	3.51	0.766	2.92	1.09	1.11	0.136	1.47
CCGAGTAGTTTACGAGGGGGCATTCAGTGCGAAT	1.32	0.828	0.86	3.29	4.22	2.06	0.00505	1.4
CTATGTAGGTTCAGGGGGTCATTCAGTTTGAAAG	3.32	4.65	3.3	6.29	10.6	6.89	2.03	3.59
TCGAGTAGGTTACGGGGGCATGCAGGGATGAAGA	5.07	5.87	1.59	2.75	0.876	2.91	0.522	2.5
CCGAGTAGGGTACGAGGGGGCATTCAGTGCGAAT	2.87	3.56	0.861	3.15	3.37	1.71	-0.0964	1.36
CCGAGCAGGTTACGAGGGGGCATTCAGTGCGAAT	1.69	2.54	1.34	5.19	4.97	3.16	0.223	2.22
TCGAGTAGGTTACGGGGGGATTCAGGGATGAAGA	4.94	5.45	3.89	3.86	2.74	3.13	2.04	2.8
CCGAGTAGGTGACGAGGGGGCATTCAGTGCGAAT	5.58	5.86	1.39	4.21	5.4	2.76	0.823	1.75
TCGAGTAGGTTAGGGGGGCATTCAGGGATGAAGA	4.38	5.24	2.84	3.99	3.93	3.47	2.35	3.15
TCGATTAGGTTACGGGGGCATTCAGGGATGAAGA	5.15	5.84	2.49	3.63	2.83	3.51	1.32	3.28
CCGAGTAGGCTACGAGGGGGCATTCAGTGCGAAT	2.33	1.4	0.546	2.05	3.02	1.31	-0.663	0.81
TCGAGTAGGTTACGGTGGCATTCAGGGATGAAGA	3.28	3.56	0.177	-0.0566	-0.975	0.611	-0.958	0.864
CCGAGTAGGTTACGAGGCGGCATTCAGTGCGAAT	4.1	3.3	0.605	-0.147	-0.255	0.2	-0.448	0.768
